# From PubChem
# Sampled rows, rich in hits. Any-hit rate of the full collection: about 4.6%.
# FAS-TE inh – FAS thioesterase (human) inhibition | P49327 | recombinant FAS-TE, OMFH fluorogenic substrate, fluorescence endpoint | inhibition, % at 15 µM | 0.67% of 360,000 active;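 active = compounds whose normalised, plate-corrected inhibition of enzyme fluorescence in the single-dose primary screen is 50% or more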;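 also: 0% = DMSO with enzyme and 100% = substrate without enzyme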
# Target sequence (P49327 whole entry, looked up): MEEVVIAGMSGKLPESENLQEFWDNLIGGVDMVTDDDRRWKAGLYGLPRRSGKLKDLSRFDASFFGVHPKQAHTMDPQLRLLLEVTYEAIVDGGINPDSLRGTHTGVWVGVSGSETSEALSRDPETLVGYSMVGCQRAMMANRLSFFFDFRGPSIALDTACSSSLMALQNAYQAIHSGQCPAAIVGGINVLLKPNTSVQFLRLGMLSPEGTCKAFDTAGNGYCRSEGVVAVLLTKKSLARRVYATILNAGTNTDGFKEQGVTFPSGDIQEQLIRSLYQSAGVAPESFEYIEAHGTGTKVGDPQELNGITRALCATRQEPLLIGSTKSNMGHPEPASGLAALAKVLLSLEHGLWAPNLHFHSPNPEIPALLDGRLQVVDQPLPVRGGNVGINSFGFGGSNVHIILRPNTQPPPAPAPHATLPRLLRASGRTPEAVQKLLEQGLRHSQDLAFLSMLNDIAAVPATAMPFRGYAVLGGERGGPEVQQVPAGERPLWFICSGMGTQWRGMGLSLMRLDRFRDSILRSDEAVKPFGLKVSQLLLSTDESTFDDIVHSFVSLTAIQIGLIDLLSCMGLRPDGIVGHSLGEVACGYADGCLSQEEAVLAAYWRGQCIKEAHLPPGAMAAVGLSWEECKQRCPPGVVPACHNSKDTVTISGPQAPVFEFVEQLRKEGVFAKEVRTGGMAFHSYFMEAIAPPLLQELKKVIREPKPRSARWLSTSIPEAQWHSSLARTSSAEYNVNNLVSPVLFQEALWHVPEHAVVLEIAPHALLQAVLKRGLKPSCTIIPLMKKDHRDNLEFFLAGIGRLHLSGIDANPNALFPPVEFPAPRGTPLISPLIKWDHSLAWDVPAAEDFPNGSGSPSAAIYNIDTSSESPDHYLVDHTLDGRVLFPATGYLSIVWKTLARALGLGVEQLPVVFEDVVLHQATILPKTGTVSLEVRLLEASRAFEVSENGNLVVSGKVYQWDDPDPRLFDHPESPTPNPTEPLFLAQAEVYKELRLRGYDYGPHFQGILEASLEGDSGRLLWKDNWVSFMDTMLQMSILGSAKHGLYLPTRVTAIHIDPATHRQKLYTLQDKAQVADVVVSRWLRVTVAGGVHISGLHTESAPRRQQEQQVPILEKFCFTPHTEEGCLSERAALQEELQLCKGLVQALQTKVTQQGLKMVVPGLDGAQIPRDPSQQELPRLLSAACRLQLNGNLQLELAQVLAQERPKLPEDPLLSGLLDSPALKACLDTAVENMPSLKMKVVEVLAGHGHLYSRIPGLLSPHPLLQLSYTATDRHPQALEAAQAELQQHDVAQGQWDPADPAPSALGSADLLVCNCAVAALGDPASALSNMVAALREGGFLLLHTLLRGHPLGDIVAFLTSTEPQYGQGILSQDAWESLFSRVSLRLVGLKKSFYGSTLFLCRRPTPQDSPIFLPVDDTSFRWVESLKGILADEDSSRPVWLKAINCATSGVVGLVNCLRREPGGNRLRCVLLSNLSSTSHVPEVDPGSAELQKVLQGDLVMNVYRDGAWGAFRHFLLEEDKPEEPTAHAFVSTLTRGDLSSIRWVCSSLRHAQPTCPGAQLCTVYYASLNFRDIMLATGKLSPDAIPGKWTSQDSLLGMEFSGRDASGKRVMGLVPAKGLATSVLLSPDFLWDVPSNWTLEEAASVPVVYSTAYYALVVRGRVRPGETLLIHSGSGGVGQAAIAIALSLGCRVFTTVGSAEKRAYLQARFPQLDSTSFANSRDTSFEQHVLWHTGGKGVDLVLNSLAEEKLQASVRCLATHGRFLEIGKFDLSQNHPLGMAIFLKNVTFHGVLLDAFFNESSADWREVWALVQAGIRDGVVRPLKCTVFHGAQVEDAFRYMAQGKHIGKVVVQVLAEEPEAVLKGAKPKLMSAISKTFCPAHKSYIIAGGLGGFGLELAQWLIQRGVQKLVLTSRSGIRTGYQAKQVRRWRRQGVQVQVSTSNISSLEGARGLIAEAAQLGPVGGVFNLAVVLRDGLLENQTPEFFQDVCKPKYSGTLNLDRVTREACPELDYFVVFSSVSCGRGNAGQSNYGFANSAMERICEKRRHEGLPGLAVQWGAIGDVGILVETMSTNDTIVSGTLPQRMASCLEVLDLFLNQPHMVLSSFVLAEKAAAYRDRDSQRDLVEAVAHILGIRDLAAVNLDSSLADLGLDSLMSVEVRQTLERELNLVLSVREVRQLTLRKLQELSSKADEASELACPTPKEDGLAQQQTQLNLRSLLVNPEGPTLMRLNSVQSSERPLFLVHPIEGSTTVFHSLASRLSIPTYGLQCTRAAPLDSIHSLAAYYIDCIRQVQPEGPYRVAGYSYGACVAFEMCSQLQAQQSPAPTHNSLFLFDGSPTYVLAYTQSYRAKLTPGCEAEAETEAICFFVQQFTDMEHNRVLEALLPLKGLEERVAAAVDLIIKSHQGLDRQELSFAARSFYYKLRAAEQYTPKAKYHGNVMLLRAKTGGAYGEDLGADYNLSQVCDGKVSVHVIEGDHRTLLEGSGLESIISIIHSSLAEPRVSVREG
# proKLK7 act – activators of human kallikrein-7 zymogen | P49862 | purified proKLK7, EDANS-DABCYL substrate fluorescence; 100% is mature enzyme control, 0% vehicle | activation, % at 7 µM | 0.9% of 370,000 active;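 active = activation above the mean of all tested compounds plus 3 SD, computed per campaign excluding outliers beyond control limits, cut at about 13% in these data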
# ADAM17 inh – inhibitors of human ADAM17; 0.83% of 370,000 active; inhibition, % at 6.95 µM; AID 720648; recombinant ADAM17, EDANS/DABCYL FRET peptide cleavage; P78536;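 active = inhibition above the mean of compounds lying between control limits plus 3 SD, set per campaign, cut at about 8.5% in these data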;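 also: 0% = DMSO-only wells as the low control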
# ADAM10 inh – inhibitors of human ADAM10; recombinant ADAM10, EDANS/DABCYL FRET peptide cleavage, 3 h; 0.62% of 370,000 active; inhibition, % at 7 µM;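 active = inhibition above a per-campaign cutoff equal to the mean of compounds falling between control-based bounds plus 3 SD, cut at about 20% in these data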;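 also: 0% = DMSO wells while the 100% control is not disclosed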
# NR3A LBD binder – modulates the human NR3A ligand-binding domain; Tm shift relative to glycine control, % at 25 µM; 2.5% of 340,000 active; NR3A LBD differential scanning fluorimetry, Tm shift; 0% = protein alone, 100% = glycine-bound protein; AID 1259313;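 active = melting temperature shift of at least 10% of the positive control shift, at one fixed dose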
# ADAM10 confirm – human ADAM10 inhibition, confirmation | inhibition, % at 6.95 µM | shares compounds with ADAM10 inh | 1% of 2,100 active | ADAM10 QFRET peptide cleavage, EDANS fluorescence;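 active = inhibition above about 20% chosen separately for each screening run, limit read from the data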;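 also: 0% = DMSO wells and 100% = marimastat wells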
# ADAM17 ctr – inhibits human ADAM17 in ADAM10 exosite counter-screen | shares compounds with ADAM10 inh | ADAM17 QFRET peptide cleavage, EDANS fluorescence | inhibition, % at 6.95 µM | 0.5% of 2,100 active;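 active = mean triplicate inhibition above the solvent-only control wells' mean plus 3 SD, cut at about 12% in these data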;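 also: 0% = DMSO wells and 100% = marimastat wells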
# Starred values were filed as active, the others as inactive; x = no result shown.
SMILES,FAS-TE inh,proKLK7 act,ADAM17 inh,ADAM10 inh,NR3A LBD binder,ADAM10 confirm,ADAM17 ctr
CN1C(=O)Cc2cc(S(=O)(=O)Nc3ccc(N4CCOCC4)cc3)ccc21,3,0,8,28*,1,-1,0
CC(=O)c1cc2c(cc1NC(=O)CN1CCC(Cc3ccccc3)CC1)OCO2,21,-1,-4,-1,1,x,x
Cc1csc(NC(=O)Cc2coc3cc(C)c(C(C)C)cc23)n1,23,0,7,23*,-4,7,1
COc1ccc2c(c1)OC[C@H]1[C@H]2N2C(=O)CN(Cc3ccccc3)C(=O)[C@@]2(C)[C@H]1c1ccccc1,49,0,8,23*,-2,4,1
COc1ccccc1NC(=O)Nc1ccc(-n2ccc(C(F)(F)F)n2)cc1,27,0,7,30*,4,5,1
COc1cccc(NC(=O)CN(C)C(=O)c2ccccc2OCC(=O)Nc2cccc(C(F)(F)F)c2)c1,24,0,3,8,0,x,x
O=C(CN1CCN(c2nc(-c3ccccc3)cs2)CC1)Nc1ccc(Cl)cc1,x,0,4,10,x,x,x
COc1ccc2[nH]cc(C(C)c3ccccc3O)c2c1 (stereo not given),x,0,-4,0,x,x,x
CCCN1C[C@H](CSC)C[C@@H]2c3cccc4[nH]cc(c34)C[C@H]21,-5,2,-10,-24,-2,x,x
O=C(COc1ccc(-c2nnco2)cc1)Nc1c(F)cccc1F,-3,0,0,84*,14*,-1,0
CCN(CC)C(=O)O[C@H]1CC[C@@]23CCCN2C(=O)CCC[C@H]3C1,x,x,-1,0,x,x,x
CC(=O)C1=C(C)N(Cc2ccc(Cl)cc2)C(=S)NC1c1ccc(Cl)cc1 (stereo not given),x,0,6,1,x,x,x
CCOc1ccc(N2C(=O)/C(=C/c3cc(OC)c(OC)c(OC)c3)N(CC(=O)OC)C2=S)cc1,10,-1,7,20*,0,1,1
S=C(NCCCN1CCOCC1)Nc1ccc(Cl)cc1Cl,-7,0,-2,4,0,x,x
COC(=O)c1cnc(Nc2nc(C(N)COCc3ccccc3)cs2)nc1C(F)(F)F (stereo not given),-32,0,5,22*,x,3,1
Cc1ccc(NC(=O)CSc2nc(NS(=O)(=O)c3ccc(C)cc3)cc(=O)[nH]2)cc1,39,0,7,23*,2,8,1
COc1ccc(-c2cn[nH]c2-c2ccc(OCc3ccccc3F)cc2O)cc1OC,-14,0,8,23*,4,10,4
CN(CCCC1CCCC1)C(=O)c1cc(COc2ccc(F)cc2F)on1,37,0,1,22*,-17,5,2
Cc1ccc2c(c1)N(CCCC(=O)NCc1cccs1)C(=O)CO2,x,-1,-1,-7,x,x,x
O=C(NCc1ccc2c(c1)OCO2)c1ccc(CSCc2ccccc2Cl)o1,29,1,7,23*,2,8,4
O=C(N/N=C/c1ccc(Br)s1)c1cccs1,0,0,-1,9,6,x,x
N#Cc1ccc(CSc2nnc(-c3ccccn3)n2-c2ccccc2)cc1,-8,0,1,-15,0,x,x
Cc1nc2ccc(NC(=O)N(C)c3ccccc3)cc2s1,-10,-1,-6,-15,0,x,x
Cc1ccccc1NC(=O)Cn1nnc(-c2ccncc2)n1,x,0,-1,-7,x,x,x
O=C(CCNc1cc(Cl)cc(Cl)c1)c1cccs1,43,0,7,22*,-1,6,2
SMILES,FAS-TE inh,proKLK7 act,ADAM17 inh,ADAM10 inh,NR3A LBD binder,ADAM10 confirm,ADAM17 ctr
COC(=O)c1cn[nH]c1NC(=S)Nc1ccccc1C,-159,0,7,25*,2,3,3
CCOC(=O)[C@H]1[C@H]2COc3ccc(Cl)cc3[C@@H]2N2C(=O)c3cc(Br)ccc3NC(=O)[C@@]12C,50,1,6,23*,-9,5,1
Cc1ccc(C)c(OCC(=O)Nc2ccc3c(c2)OCO3)c1C,14,1,7,20*,0,1,0
N=C1S/C(=C\c2ccccc2)C(=O)N1c1ccc(F)cc1,-6,0,0,3,5,x,x
Cc1ccccc1Cn1cc(CN2[C@H](CC(C)C)COc3cc(Br)ccc3S2(=O)=O)nn1,x,0,-9,-19,x,x,x
O=C(Nc1cccc(-c2cnc3ccccc3n2)c1)c1ccccc1,0,1,-5,-3,-4,x,x
CCOC(=O)c1c(NC(=O)COC(=O)c2ccccn2)sc(C(=O)N(C)C)c1C,-7,1,-2,-6,-2,x,x
O=C(NC1CCC1)c1ccc(C#Cc2cccc(F)c2)cn1,x,1,-2,-15,x,x,x
CC(Oc1ccc(Br)cc1)C(=O)Nc1cc(Cl)ccc1N1CCN(C)CC1 (stereo not given),19,1,5,20*,1,1,0
COc1cccc(C(C)(O)c2nc(-c3ccc(C)c(C)c3)cs2)c1 (stereo not given),24,0,8,21*,x,8,2
Cc1cc(=O)n(Cc2ccco2)c(=S)[nH]1,-7,-1,-5,-19,x,x,x
O=C(CSc1nc2ccccc2[nH]1)NN=Cc1c(F)cccc1Cl,x,1,0,3,x,x,x
Cc1ccc(C(=O)C2CCN(CC(=O)N3CC(C)CC(C)C3)CC2)cc1 (stereo not given),x,0,1,-11,x,x,x
COc1ccccc1CCC(=O)Nc1cccc(S(=O)(=O)N2CCCCCC2)c1,21,0,7,23*,-4,2,0
N#Cc1ccccc1NC(=O)COC(=O)c1cccs1,-9,0,-3,2,0,x,x
N#Cc1cccc(-c2csc(C(O)(c3ccccc3)C(F)(F)F)n2)c1 (stereo not given),40,1,8,20*,x,4,1
Cn1c(=O)c2ccccc2n(C)c1=O,x,0,-2,-22,x,x,x
C/C(=N/NC(=O)c1ccc(C)s1)c1ccncc1,0,0,-115,21*,1,0,0
Cc1ccc(NNC(=O)C(O)(c2cccc(C(F)(F)F)c2)c2cccc(C(F)(F)F)c2)cc1,33,0,7,26*,26*,1,0
Cc1cc(C)c(OCC(=O)Nc2cccc(NC(=O)c3ccco3)c2)c(Br)c1,30,0,8,21*,-10,6,2
C[C@@H](C(=O)Nc1ccc2ccccc2c1)[C@H]1C[C@]1(C)[C@H](NC(=O)OCc1ccccc1)c1ccccc1,22,-1,4,7,2,x,x
